Measured values published in PubChem BioAssay (EPA / NIEHS).
Values joined by “and” are separate entries in the source; they are usually repeats but may differ in a detail not shown here. Equal values may be shown once. Records with an inconclusive call do not appear. Where a structure was tested more than once in an assay, its records may differ in their call. Active and inactive are the calls of the source. Rule for the calls, unless noted: active = hit-call score of the fitted dose curve at least 0.9, where 1 is the maximum; inactive = score below 0.9.

Key:
[1] = CCTE_Shafer_MEA_dev_AB: CCTE's Alamar Blue Assay for Cytotoxicity in the Neural Network Formation Assay, Shafer Lab (AID 2284083; active = hit-call score of the fitted dose curve at least 0.9, where 1 is the maximum;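 note: twelve days of exposure from plating with re-dosing on DIV 5 and 9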)
Summary of the method: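 Primary rat cortical neurons on PEI-coated 48-well MEA plates, 1.5 x 10^5 cells/well in laminin drop; compound exposure from day 0 of plating for twelve days, renewed at medium changes on DIV 5 and 9. Viability read as resazurin reduction by fluorescence, relative to DMSO.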

[2] = CCTE_Shafer_MEA_acute_LDH: CCTE's Lactate Dehydrogenase Assay for Cytotoxicity in the Neural Acute Assay, Shafer Lab (AID 2284086; active = hit-call score of the fitted dose curve at least 0.9, where 1 is the maximum;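 note: active means LDH release rises above DMSO vehicle level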)
Summary of the method: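 LDH absorbance at 490 nm in medium taken right after 40-min compound exposure; rat primary cortical neuron networks on MEA plates, days post-plating 13 or 15. Increase over DMSO baseline scored as cytotoxicity.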

[3] = CCTE_Shafer_MEA_dev_mutual_information_norm: CCTE's Neural Network Formation Assay for Mutual Information Normalization, Shafer Lab (AID 2284091);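 for AC50: mutual information between electrodes summarised as area under curve across four recording days; potency is for a decrease in mutual information relative to DMSO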
Summary of the method: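 Neurons from rat cortex were seeded at 1.5 x 10^5 cells/well onto PEI-coated MEAs in a laminin drop, then exposed to compound from day 0 for twelve days. Network recordings on four days gave mutual information, summarised by AUC relative to DMSO.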

[4] = CCTE_Shafer_MEA_dev_correlation_coefficient_mean: CCTE's Neural Network Formation Assay for Mean Correlation Coefficient, Shafer Lab (AID 2284093);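 for AC50: well mean pairwise spike train correlation integrated as AUC over recording days 5 to 12; potency fitted for loss of correlation relative to DMSO vehicle wells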
Summary of the method: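 Spontaneous activity recorded on days 5, 7, 9 and 12 post-plating; pairwise spike correlations are averaged across active electrodes and collapsed to an area-under-curve. Rat cortical cultures are dosed from plating through 12 days, with compound renewed at media changes.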

[5] = UKN2_HCS_IMR90_neural_migration: University of Konstanz (UKN) Leist Lab Neural Crest Cell Migration Assay in human induced IMR90 Pluripotent Stem Cells (UKN2) (AID 2284204); conditions: actives raise or lower the signal
Summary of the method: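 Stopper-exclusion migration (cMINC), human iPSC-derived neural crest cells; N2-S + EGF/FGF; compound added 24 h post-stopper removal, 24 h exposure. Readout: calcein-AM/Hoechst 30 min, HCS fluorescence imaging; bidirectional fitting, DMSO baseline.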

[6] = IUF_NPC1b_proliferation_BrdU_72hr: Leibniz Research Institute for Environmental Medicine (IUF) 72-hour Neural Progenitor Cell Bromodeoxyuridine (BrdU) Proliferation Assay (NPC1b) (AID 2284207)
Summary of the method: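 Luminescent BrdU ELISA measured DNA synthesis during the last 16 h of a 72 h exposure of primary human neural progenitor spheres grown with EGF and FGF. Signal was fitted relative to DMSO controls.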

[7] = IUF_NPC1a_proliferation_area_72hr: Leibniz Research Institute for Environmental Medicine (IUF) 72-hour Neural Progenitor Cell Proliferation Area Assay (NPC1a) (AID 2284208)
Summary of the method: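 Proliferation read as increase in sphere area by phase-contrast imaging over 72 h continuous compound exposure (no renewal) of hNPC spheres grown with EGF/FGF at 37C, 5% CO2. Growth-factor withdrawal served as positive control; DMSO as baseline.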

[8] = IUF_NPC1_viability_72hr: Viability Assessment at 72 hours in the Leibniz Research Institute for Environmental Medicine (IUF) Neural Progenitor Cell Proliferation Assay (NPC1) (AID 2284209)
Summary of the method: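 Alamar blue fluorescence (RFU) after 72 h exposure, normalized to DMSO baseline. hNPC spheres from GW 16-19 fetal cortex, single sphere per well in growth-factor medium; no compound renewal.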

[9] = CCTE_Mundy_HCI_Cortical_Synap_Neur_Matur_NeuriteSpotCountPerNeuriteLength: CCTE's Synaptogenesis and Neurite Maturation Assay in rat cortical cells for Neurite Spot Count per Neurite Length, Mundy Lab (AID 2284210)
Summary of the method: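 Read-out: synaptophysin puncta counted along MAP2-stained neurites, normalised to neurite length, by automated high-content imaging. Rat cortical cells; AraC DIV 5; chemical dosing DIV 7; termination DIV 12. DMSO baseline.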

[10] = CCTE_Mundy_HCI_Cortical_Synap_Neur_Matur_BPCount: CCTE's Synaptogenesis and Neurite Maturation Assay in rat cortical cells for Branch Point Count, Mundy Lab (AID 2284211)
Summary of the method: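 In this multiplexed morphology assay, cortical cells from rat receive chemicals at DIV 7 and are fixed at DIV 12, then immunostained and imaged; branch points are counted, with DMSO as baseline.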

[11] = CCTE_Mundy_HCI_Cortical_NOG_NeuriteCount: CCTE's Neurite Outgrowth Assay in rat cortical cells for Neurite Count, Mundy Lab (AID 2284212);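 note: cells fixed about two days after chemical exposure began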
Summary of the method: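 Rat cortical primary cells; compound added 2 h post-plating, 1/10 dilution of working solution. Anti-betaIII-tubulin/AF488 ICC; ArrayScan neurite count vs DMSO.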

[12] = CCTE_Mundy_HCI_Cortical_NOG_NeuriteLength: CCTE's Neurite Outgrowth Assay in rat cortical cells for Neurite Length, Mundy Lab (AID 2284213);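 for AC50: neurites imaged about 48 to 50 h after chemical exposure began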
Summary of the method: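 First, rat primary cortical cells were plated and, 2 h later, given test chemical as a 1/10 dilution. Finally, βIII-tubulin immunostaining enabled automated imaging of neurite length.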

[13] = CCTE_Mundy_HCI_Cortical_Synap_Neur_Matur_NeuriteLength: CCTE's Synaptogenesis and Neurite Maturation Assay in rat cortical cells for Neurite Length, Mundy Lab (AID 2284214)
Summary of the method: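 Read-out: high-content imaging of MAP2-labelled neurites, with synaptophysin and Hoechst co-stain, in rat cortical cultures fixed at DIV 12. Activity fitted in positive direction relative to DMSO baseline.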

[14] = CCTE_Mundy_HCI_Cortical_Synap_Neur_Matur_NeuriteSpotCountPerNeuron: CCTE's Synaptogenesis and Neurite Maturation Assay in rat cortical cells for Neurite Spot Count per Neuron Count, Mundy Lab (AID 2284215)
Summary of the method: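 High-content imaging counts synaptophysin puncta along MAP2-labelled neurites per neuron after chemical exposure of rat cortical cells from DIV 7 to termination at DIV 12 (AraC added DIV 5). Loss of signal relative to DMSO.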

[15] = CCTE_Mundy_HCI_Cortical_Synap_Neur_Matur_SynapseCount: CCTE's Synaptogenesis and Neurite Maturation Assay in rat cortical cells for Synapse Count, Mundy Lab (AID 2284218)
Summary of the method: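 Read-out: synapse number per neuron, automated high-content imaging of fixed cells immunostained for MAP2 and synaptophysin plus Hoechst nuclei. Rat primary cortical cultures, AraC at DIV 5, chemical dosing DIV 7–12. Positive-direction fit relative to DMSO.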

[16] = tested on: DIO3 (gene 1735); experiment: CCTE_GLTED_hDIO3: CCTE's human Deiodinase 3 (DIO3) Inhibition Assay, Great Lakes Toxicology and Ecology Division (GLTED) Lab (AID 2284055; active = hit-call score of the fitted dose curve at least 0.9, where 1 is the maximum;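 note: potency is for inhibition seen as loss of released iodide signal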)
Summary of the method: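 hDIO3 (adenovirus-expressed) + test chemical, 3 h incubation; free iodide quantified by Sandell-Kolthoff reaction, absorbance read-out. DMSO negative control, n=3.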

[17] = UKN5_HCS_SBAD2_cell_viability: Viability Assessment in the University of Konstanz (UKN) Leist Lab Neurite Outgrowth Assay in human iPSC-derived immature Dorsal Root Ganglia Neurons (UKN5) (AID 2284056)
Summary of the method: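 iPSC-derived immature peripheral neurons (SBAD2) seeded on Matrigel with CHIR99021, SU5402 and DAPT, dosed 1 h later for 24 h. Viability from Hoechst H-33342 and calcein-AM live staining, high-content imaging; bidirectional fit versus DMSO.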

[18] = UKN5_HCS_SBAD2_neurite_outgrowth: University of Konstanz (UKN) Leist Lab Neurite Outgrowth Assay in human iPSC-derived immature Dorsal Root Ganglia Neurons (UKN5) (AID 2284070); conditions: actives raise or lower the signal
Summary of the method: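 Cryopreserved SBAD2 peripheral neurons were seeded at 100.000 cells/cm2 in N2-S/KSR medium containing CHIR99021, SU5402 and DAPT, then exposed to compounds for 24 h. Neurite area from calcein-AM high-content imaging was fitted bidirectionally against DMSO.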

[19] = UKN4_HCS_LUHMES_neurite_outgrowth: University of Konstanz (UKN) Leist Lab Neurite Outgrowth Assay in human LUHMES cells (UKN4) (AID 2284206); conditions: actives raise or lower the signal
Summary of the method: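 Read-out: calcein-AM neurite area by high-content fluorescence imaging, with Hoechst H-33342 viability counterstain, after 24 h chemical exposure of day-2 differentiated LUHMES cells. Activity fitted bidirectionally against DMSO baseline.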

Measured: AC50

CCOP(=O)(NC(C)C)Oc1ccc(SC)c(C)c1 (centres undefined)
inactive: [1] | [2] | [3] | [4] | [5] | [7] | [8] | [9] | [10] | [11] | [12] | [13] | [14] | [15]
active: [3] 36.3 µM | [4] 90.9 µM | [6] 27.9 µM

CCCOCC(=Nc1ccc(Cl)cc1C(F)(F)F)n1ccnc1
inactive: [2]
active: [16] 2.38 µM

CON=C(C(=O)OC)c1ccccc1CON=C(C)c1cccc(C(F)(F)F)c1
inactive: [2] | [6]
active: [1] 1.26 µM and 437 nM | [3] 671 nM and 812 nM | [4] 941 nM and 501 nM | [5] 15.2 µM | [7] 9.57 µM | [8] 32.8 µM | [9] 489 nM | [10] 446 nM | [11] 1.2 µM | [12] 1.14 µM | [13] 954 nM | [14] 320 nM | [15] 664 nM

C#CCC1=C(C)C(OC(=O)C2C(C=C(C)C)C2(C)C)CC1=O (centres undefined)
active: [16] 34.5 µM | [3] 0.303 µM | [4] 3 µM
inactive: [1] | [2]

COP(=O)(OC)C(O)C(Cl)(Cl)Cl (centres undefined)
active: [17] 9.96 µM | [1] 50 µM and 1.05 µM | [3] 18.4 µM and 3.54 µM | [4] 31.7 µM and 15 µM | [10] 26800 nM | [13] 36900 nM | [14] 50000 nM | [15] 50000 nM
inactive: [18] | [6] | [7] | [8] | [9] | [11] | [12]

CC[C@H](C)[C@H]1O[C@]2(C=C[C@@H]1C)C[C@@H]1C[C@@H](C/C=C(\C)[C@@H](O[C@H]3C[C@H](OC)[C@@H](O[C@H]4C[C@H](OC)[C@@H](NC)[C@H](C)O4)[C@H](C)O3)[C@@H](C)/C=C/C=C3\CO[C@@H]4[C@H](O)C(C)=C[C@@H](C(=O)O1)[C@]34O)O2
inactive: [2]
active: [16] 33.6 µM | [17] 1.52 µM | [18] 1.12 µM | [1] 656 nM | [3] 0.981 nM and 1.87 nM | [4] 318 nM and 15.9 nM | [5] 4.54 µM and 1.96 µM | [19] 1.79 µM | [6] 25 µM and 1.71 µM | [7] 5.17 µM and 2.01 µM | [8] 6.92 µM and 2.51 µM | [9] 587 nM and 1 µM | [10] 428 nM and 668 nM | [11] 1.47 µM and 1.53 µM | [12] 1.24 µM and 1.58 µM | [13] 387 nM and 828 nM | [14] 441 nM and 565 nM | [15] 522 nM and 658 nM

CCNc1nc(Cl)nc(NC(C)(C)C#N)n1
active: [16] 21.5 µM

CSC1=N[C@@](C)(c2ccccc2)C(=O)N1Nc1ccccc1
inactive: [17] | [18] | [1] | [2] | [3] | [4] | [6] | [7] | [8] | [9] | [10] | [11] | [12] | [13] | [14] | [15]

C[Si](Cn1cncn1)(c1ccc(F)cc1)c1ccc(F)cc1
inactive: [1] | [2] | [4]
active: [3] 1.61 µM

C[N+]1(C)CCCCC1
inactive: [1] | [2] | [3] | [4] | [6] | [7] | [8] | [9] | [10] | [11] | [12] | [13] | [14] | [15]

CCc1cccc(CC)c1N(COC)C(=O)CCl
active: [16] 52.3 µM
